Compound activity from PubChem.
An excerpt weighted towards active compounds, which were near 1.8% of everything screened.
Peg3 imprint = qHTS Assay for Compounds that Induce Erasure of Genomic Imprints; Potency, µM (doses to about 60.7 µM), actives largely listed as activators; actives 0.02% (n = 110,000); AID 1948, 2009; mouse ES Peg3-LacZ reporter, beta-gal luminescence, 40 h
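Imprint erasure is scored as LacZ activity from the silenced maternal Peg3 allele in feeder-free female ES cells cultured 40 h with LIF. Luminescence is normalized to in-plate negative controls and fitted to the Hill equation.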
IkB sig inh = IkB Signaling | AID 445, 2006 | actives 0.04% (n = 110,000) | Potency, µM (titrated, usually from 57.1 µM) | ABC-DLBCL IkBa-CBG/CBR dual luciferase ratio, 4 h; response scale: scaled: untreated 0%, proteasome inhibitor 100%; active means well fitted curve in the direction sought with a large enough effect in the signal ratio, not every such curve was filed as active; inconclusive means small, poorly fitted or top-dose-only effect, or a change in a side signal; the % refers to the signal ratio;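 further: the direction sought is a rising ratio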
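In this assay, an IκBα–CBG68 fusion accumulates when IKK-driven degradation is blocked; native CBR normalizes for cell number. OCI-Ly3 cells were treated 4 h with compound and doxycycline, then green and red light read after Chroma-Glo addition.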
p53ts 32C tox = qHTS Screen for Compounds that Selectively Target Cancer Cells with p53 Mutations: Cytotoxicity of p53ts Cells at the Permissive Temperature. H1299-p53A138V at 32C, ATP luminescence viability, 24 h. Potency, µM (doses to about 46.1 µM), hits mostly cytotoxic. actives 0.93% (n = 130,000); further: nearly all actives have a fitted effect of over 55% in size
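ATP-content luminescence (ATPlite) read-out after 24 h compound exposure at 32C in H1299-p53A138V cells (600/well). Tested up to 46 uM. Normalized to DMSO (0%) and 100 uM tamoxifen (100% killing); Hill-fit AC50.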
p53ts 39C tox = qHTS Screen for Compounds that Selectively Target Cancer Cells with p53 Mutations: Cytotoxicity of p53ts Cells at the Nonpermissive Temperature; H1299-p53A138V viability at 39C, ATP luminescence, 24 h; Potency, µM (doses to about 46.1 µM), hits mostly cytotoxic; actives 1.5% (n = 130,000); further: nearly all actives have a fitted effect of over 55% in size
Each line names hits and unclear results; the compound was inactive in the other large screens. Unless noted, the call rests on the fitted dose curve; in most records, active means well fitted curve in the direction sought with a large enough effect; inconclusive means small, poorly fitted or top-dose-only effect, or another doubt; inactive means no such curve, though single readings can be large; an effect the other way counts as inactive or inconclusive.

CCn1cnc2cc(NC(=O)c3ccco3)ccc21	p53ts 32C tox 13µM, p53ts 39C tox 8.9µM (no result: Peg3 imprint, IkB sig inh)
O=C(c1cc(C(F)(F)F)cc(C(F)(F)F)c1)N1CCC2(CCN(Cc3ccccc3)CC2)CC1	none (no result: Peg3 imprint)
CC(=O)c1cccc(NC(=O)c2sc3nc4c(cc3c2N)CCCC4)c1	IkB sig inh inconclusive, p53ts 32C tox inconclusive, p53ts 39C tox 13µM
CCOc1ccccc1NC(=O)c1ccc(NC(=O)c2ccco2)cc1	none (no result: Peg3 imprint, IkB sig inh)
CCOc1ccc(NC(=O)c2ccco2)cc1	p53ts 32C tox 10µM, p53ts 39C tox 10µM
COc1ccc(CNC(=O)CCc2nnc3n(C)c(=O)c4sccc4n23)cc1	none
c1cc2c(cc1-c1cnc3n1CCC3)OCCO2	IkB sig inh inconclusive, p53ts 32C tox inconclusive, p53ts 39C tox 13µM
CN1CCN(C(c2cccnc2)c2ccc3cccnc3c2O)CC1 (configuration not stated)	IkB sig inh inconclusive, p53ts 39C tox 12.6µM
COc1ccc(N2CCN(S(=O)(=O)c3c(C)[nH]c(=O)[nH]c3=O)CC2)cc1	none
O=C(NC1CC1)c1ccc(Cn2c(SCc3ccccc3F)nc3cccnc32)cc1	p53ts 32C tox 15.8µM (no result: Peg3 imprint, IkB sig inh, p53ts 39C tox)
Cc1cc(C)cc(OC(=O)c2cc(-c3ccc4c(c3)OCCO4)on2)c1	p53ts 32C tox inconclusive, p53ts 39C tox 13µM
Cc1nc2cc(NC(=O)NCCC3=CCCCC3)ccc2o1	IkB sig inh inconclusive
Cc1nn(CCCC(=O)NCCc2ccc(Cl)cc2)c(=O)c2c1sc1ccccc12	p53ts 32C tox inconclusive, p53ts 39C tox 20µM
CCOc1ccc(-c2nnc(-c3ccccc3)o2)cc1	p53ts 32C tox inconclusive (no result: Peg3 imprint, IkB sig inh)
O=c1cc(-c2cccc(O)c2)oc2cccc(O)c12	none (no result: IkB sig inh)
O=C(Nc1ccc(NC(=O)C23CC4CC(CC(C4)C2)C3)cn1)c1ccco1	none
C=Cc1ccc(Cn2c(C(=O)O)c(CNCc3cc(OC)ccc3OC)c3ccc(C)cc32)cc1	IkB sig inh inconclusive, p53ts 32C tox inconclusive, p53ts 39C tox 13µM
COc1ccc(/C=N\n2nnc3ccccc32)cc1	IkB sig inh inconclusive, p53ts 32C tox 13µM, p53ts 39C tox 10µM
COc1cc(NC(=O)CC2C(=O)N(c3cccc(C)c3)C(=O)N2Cc2ccco2)cc(OC)c1 (configuration not stated)	none
O=C(O)c1ccc(N[C@H](c2ccccc2)c2ccc3cccnc3c2O)cc1	p53ts 39C tox inconclusive
CCc1ccc(NC(=O)CSc2nc3n[nH]c(C)c3c(=N)n2-c2ccc(C)cc2)cc1	p53ts 32C tox inconclusive, p53ts 39C tox 20µM
CC1CCCCN1CCn1c(=S)[nH]c2ncccc2c1=O (configuration not stated)	none
Cc1ncoc1C(=O)Nc1ccc2c(c1)OCCO2	p53ts 32C tox inconclusive, p53ts 39C tox inconclusive
Cc1ccccc1NC(=O)CSc1nc2ccccc2c2nc(CCn3c(C)nc4ccccc43)nn12	none
O=C(Nc1ccc(NC(=O)C2CCCCC2)cn1)c1ccco1	p53ts 32C tox 3.98µM, p53ts 39C tox 5.01µM
Cc1nc2c(ccc3nc(NC(=O)c4ccc5c(c4)OCCO5)sc32)s1	IkB sig inh inconclusive, p53ts 32C tox 4µM, p53ts 39C tox 3.2µM
COc1ccc(CN2CCN(S(=O)(=O)c3ccc(NC(C)=O)cc3)CC2)cc1OC	none
COc1ccc(Cl)cc1C(=O)NCCc1ccc(S(=O)(=O)NC(=O)NC2CCCCC2)cc1	none
CCS(=O)(=O)c1oc(-c2ccc(F)cc2)nc1S(=O)(=O)c1ccc(Br)cc1	IkB sig inh inconclusive, p53ts 32C tox 7.08µM, p53ts 39C tox 1.58µM
CCC/C(O)=C1\C(=O)CC(C)(C)CC1=NCCO	none
CC[C@H](C)[C@@H]1O[C@]2(CC[C@@H]1C)C[C@H]1C[C@H](CC=C(C)[C@@H](O[C@H]3C[C@H](OC)[C@H](O[C@H]4C[C@H](OC)[C@H](O)[C@H](C)O4)[C@H](C)O3)[C@@H](C)C=CC=C3CO[C@@H]4[C@@H](O)C(C)=C[C@H](C(=O)O1)[C@@]34O)O2	p53ts 32C tox 10µM, p53ts 39C tox 5µM (no result: Peg3 imprint)
O=C(c1csnn1)N1CCC[C@@]2(CCN(c3ccccn3)C2)C1	none (no result: Peg3 imprint)
COc1ccccc1-c1cc(=O)c2cccc(OC)c2o1	none (no result: IkB sig inh)
Cc1ccc(C(=O)Nc2sc3c(c2C(=O)O)CCCCC3)o1	IkB sig inh inconclusive, p53ts 32C tox 7.9µM, p53ts 39C tox 6.3µM
Cc1c(Cl)cccc1-n1ncc(C(=O)NCc2cccs2)c1C1CCN(C(=O)OC(C)(C)C)CC1	IkB sig inh inconclusive
Cc1ccc2cc3c(N)c(C(=O)N4CCOCC4)sc3nc2c1	IkB sig inh inconclusive, p53ts 32C tox inconclusive, p53ts 39C tox inconclusive
COC(=O)c1c(NC(=O)c2ccc(C)o2)sc2c1CCCCC2	none
COc1ccc(CCNC(=O)C(C)n2nc(C)c3sc4ccccc4c3c2=O)c(OC)c1 (configuration not stated)	IkB sig inh inconclusive, p53ts 32C tox inconclusive, p53ts 39C tox 13µM
Cc1cc(C)c(NC(=O)Cn2nnc3sc4c(c3c2=O)CCC(C(C)(C)C)C4)c(C)c1 (configuration not stated)	p53ts 32C tox inconclusive, p53ts 39C tox 13µM
Clc1ccc(-n2nnnc2Sc2ncnc3sccc23)cc1	IkB sig inh inconclusive, p53ts 32C tox inconclusive, p53ts 39C tox 20µM
CS(=O)(=O)c1oc(-c2ccc(F)cc2)nc1S(=O)(=O)c1ccc(Cl)cc1	IkB sig inh inconclusive, p53ts 32C tox 12.6µM, p53ts 39C tox 3.98µM
CCCCn1c(NC(=O)c2ccccc2)c(C#N)c2nc3ccccc3nc21	IkB sig inh inconclusive, p53ts 32C tox inconclusive, p53ts 39C tox 6.3µM
COc1ccc(-c2cc(C(=O)Nc3c(C)nn(Cc4ccc(Cl)cc4)c3C)no2)cc1	none
Cc1nc2ccccc2c2oc(C(=O)N3CCc4ccccc4C3)cc12	IkB sig inh inconclusive, p53ts 32C tox inconclusive, p53ts 39C tox 20µM
COc1cccc2oc(SC)cc(=O)c12	none (no result: IkB sig inh, p53ts 32C tox, p53ts 39C tox)
